Assay results taken from ChEMBL document CHEMBL3988442, “University of Dundee, Small-Polar-MMV Screening Library” (2021).
Screen size: about 69,000 compounds; about 950 (1.4%) showed an effect of 50% or more. This excerpt belongs to a sample that is enriched for strong results.

System: Mycobacterium tuberculosis
Assay: Cornell M. t heat shock assay; note: in the data most compounds retested in dose-response had high values
Format: functional, organism-based
Design: dose or concentration left out as unconfirmed

SMILES | Percent Effect [%]
CC(NCCCN1CCCC1=O)c1ccc(F)cc1N(C)C (configuration not stated) | 87.91
COCCOc1ccc(NC(=O)C2CC(=O)N(C)C2)cn1 (configuration not stated) | 4.167
CN(C)C(=O)N1CCO[C@@H]2CC(COCc3cccnc3)C[C@H]21.O=C(O)C(F)(F)F (some centres not stated) | 17.51
Cc1csc(NC(=O)c2cnc(C3CCNCC3)cn2)n1.Cl | -24.76
COCc1cncc2c1CCN(C(=O)c1cccc(C#N)c1)C2.O=C(O)C(F)(F)F | 18.35
Cc1cnn(CC2CCCN2Cc2ncc(-c3ccccc3)o2)c1 (configuration not stated) | 61.17
Clc1cc(CN2CCCC(Cn3cncn3)C2)c2ncccc2c1 (configuration not stated) | -4.966
COc1cccc(S(=O)(=O)NC(=O)CCC2CCCC2)c1 | 97.07
Cn1ncc2c1NC(=O)CC2c1cc(Cl)ccc1F (configuration not stated) | -20.48
Cn1cc(-c2csc(N3CCSCC3)n2)cn1 | 7.511
CCOC1COC2(CCN(CC3CC3)CC2)C1.O=C(O)C(F)(F)F (configuration not stated) | -11.36
NC(=O)CC1CC2(CCNCC2)c2cc(F)ccc21.O=C(O)C(F)(F)F (configuration not stated) | 15.23
Cc1cc(NCCc2cnccn2)nc(-c2ccccc2O)n1 | 15.98
CN1CCN(C(=O)c2cnsn2)c2ccc(F)cc21 | 82.14
COCCN1C(=O)CC(N2CCN(c3ccc(F)cc3)CC2)C1=O (configuration not stated) | -16.16
CC(C)NC(=O)N1CC[C@H]2[C@H]1CCN2c1ncccn1.O=C(O)C(F)(F)F | -6.623
Cc1cc(N2CCCC2c2nnc3n2CCCCC3)nc(C)n1 (configuration not stated) | 66.84
Cc1nn(C)c(C)c1CCn1cncc1-c1ccc2c(c1)CC(C)N2C.Cl (configuration not stated) | 15.02
O=C(O)CC(O)(CC(=O)O)C(=O)O.OC1CCCN(Cc2ccnc(-c3cccnc3)n2)C1 (configuration not stated) | -5.175
Cc1cc(C(=O)N2CCN(c3nc4ccccc4s3)CC2)no1 | -15.49
O=C(CCc1ccccc1)NCC1CCN(Cc2ccsc2)CC1 | -20.67
Cl.O=C(Nc1nc2c(s1)CNCC2)C1CC1 | 12.02
Cc1nocc1C(=O)N1CCOC2(COCCN(C(C)C)C2)C1.O=C(O)C(F)(F)F (configuration not stated) | 1.76
Cc1nc(NC2CC2)c2c(n1)c(C)nn2C | -10.52
Cn1cc(N2C(=O)CC[C@@H]3[C@H]2CCN3Cc2nccs2)cn1.O=C(O)C(F)(F)F | -19.88
Cl.O=c1c2sccc2nc2n1CCN(Cc1ccccc1C(F)(F)F)CC2 | 24

SMILES | Percent Effect [%]
O=C(NC1(c2nccs2)CCCC1)c1cc(C2CC2)on1 | 7.107
Cc1cccc(CN2CC3(CCN(C(=O)N(C)C)CC3)OCC2=O)n1.O=C(O)C(F)(F)F | -24.23
O=C(NCc1ccc(F)cc1)C1CCCN(c2ccc3nncn3n2)C1 (configuration not stated) | -16.16
Cc1cccc2c1OCCCC2NCc1nnc2n1CCCCC2 (configuration not stated) | -4.885
COCC(=O)N1CCC2(CC1)C(=O)N(Cc1cccnc1)CCN2C.O=C(O)C(F)(F)F.O=C(O)C(F)(F)F | -22.77
Cc1cc2n(n1)CC(CNC1CCN(Cc3ccncc3)CC1)CN2 (configuration not stated) | -16.93
O=C(NCCCN1CCCC1=O)c1ccc(-n2ccc3ccccc32)s1 | 22.37
CN1CCCN(C(=O)c2cnsn2)c2cc(F)ccc21 | -35.83
COCCC(=O)Nc1nccn1Cc1ccc(Br)cc1 | 102.5
CNS(=O)(=O)CC(=O)N1CC2(CCCC2)c2c(F)cccc21 | 13.66
COCC(=O)Nc1nccn1Cc1ccc(Br)cc1 | 82.4
Cc1noc(C)c1C(=O)NCc1ccnc(OCC(F)(F)F)c1 | 0.8028
N#Cc1cccc(OC23CCCN(CC2)C3)c1 (configuration not stated) | -19.96
CCN1CC(C)(C)CN(C(=O)CCc2ccccc2)CC1=O | 22.76
O=C(NCc1ccccn1)c1cncc(C2CCCN2)n1 (configuration not stated) | 2.609
O=C(NCCc1cccc(F)c1)C1(n2cnnn2)CCCCC1 | 90.07
CN1CCN(C2COC3(CCN(Cc4ccc(F)cc4)CC3)C2)CC1.O=C(O)C(F)(F)F.O=C(O)C(F)(F)F.O=C(O)C(F)(F)F (configuration not stated) | -9.014
COc1ccc(NC(=O)NC(C)Cn2cccn2)cn1 (configuration not stated) | 0.2337
O=C(N1CCCC1)N1CCOCC2(CCN(Cc3cccs3)C2)C1.O=C(O)C(F)(F)F (configuration not stated) | -28.46
CCCc1cc(NCCn2cccn2)n2ncnc2n1 | 8.061
Cn1ccc(CN2CCCC23CCN(Cc2nccn2C)CC3)n1.O=C(O)C(F)(F)F.O=C(O)C(F)(F)F | 9.444
CC(C)c1nn(C)c(N(C)C)c1CNCc1ccccc1CO.Cl | 37.79
CCC[C@]12CN3C[C@](CCC)(CN(C1)C3c1[nH]c(=O)[nH]c(=O)c1C)C2=O (some centres not stated) | -14.28
Cc1cccc2c1OCCCC2NCc1nccn1Cc1ccccc1 (configuration not stated) | 104.4
COc1ccc(CN(C(=O)C2CCCO2)c2ccncc2)cc1 (configuration not stated) | -11.42
Cc1ncsc1CN1C[C@H](C(=O)NCC2CC2)[C@@H]2CCO[C@@H]2C1.O=C(O)C(F)(F)F | -4.533

SMILES | Percent Effect [%]
CCOC(C)C(=O)NCCNS(C)(=O)=O (configuration not stated) | 69.12
Cl.Cl.c1cnc(NCc2cncc3c2CCN(CC2CC2)C3)nc1 | -5.572
O=C(O)C(F)(F)F.O=C([C@H]1C[C@@H]2CCN(C3CCOCC3)C[C@H]2O1)N1CCCC1 | -29.11
NCC1CCCN(c2nc(-c3ccccc3)nc3c2CCNCC3)C1 (configuration not stated) | 69.25
Cc1ccc(Nc2nccc(C3CCN(C(=O)CN)C3)n2)nc1.Cl (configuration not stated) | -1.968
Cc1ccsc1CN1CCn2c(COc3cccnc3)cnc2C1C.O=C(O)C(F)(F)F.O=C(O)C(F)(F)F (configuration not stated) | 9.479
CO[C@H]1CCN(C(=O)Cc2ccsc2)[C@@H]2CN(CC3CC3)C[C@H]12.O=C(O)C(F)(F)F | -6.3
O=C(O)C(F)(F)F.O=C(O)C(F)(F)F.O=C1CC[C@H]2[C@H](CCN2Cc2ccccn2)N1CC1CCOCC1 | -34.7
CCc1nnc2n1CCN(Cc1csc(-c3cnn(C)c3)n1)C2 | 103.2
Cc1ccc(C(=O)N2CCC3(CC2)CN(CCN(C)C)C(=O)O3)c(F)c1 | 97.5
CS(=O)(=O)CCC(=O)NC1(c2cccc(C(F)(F)F)c2)CCC1 | -20.78
CCNC(=O)CCc1c(C)nc2cc(O)nn2c1C | 0.7588
COc1ccc(O[C@H]2COCCN(Cc3c[nH]c4ccccc34)C2)cc1 | 47.94
Cn1ccnc1CN(Cc1ccccn1)Cc1ccccc1Cl.O=C(O)CC(O)(CC(=O)O)C(=O)O | 102.4
Cc1ccc(CCN2CCC(N(C)Cc3noc(C4CC4)n3)C2)cc1 (configuration not stated) | 83.22
CCCS(=O)(=O)N1CC(=O)N(CCCc2ccccc2)CC(O)C1 (configuration not stated) | -29.16
Cc1ccc(OCCN(C)Cc2nccn2C)c(C)c1 | 55.39
COC(=O)C1CCN(C(=O)c2nnc3ccc(Cl)cc3n2)CC1 | 26.61
CN(C)C(=O)N1CCN(c2ccc3ccc(C(=O)NC4CC4)cn23)CC1 | -6.605
Cl.NCC1CCCCN1C(=O)Cc1cccc(Cl)c1 (configuration not stated) | -16.31
COCC(=O)Nc1nn(Cc2ccc(F)cc2)cc1Cl | -26.17
Cc1ccc(CN2CCn3c(CN4CCN(C)CC4)cnc3C2C)s1.O=C(O)C(F)(F)F.O=C(O)C(F)(F)F.O=C(O)C(F)(F)F (configuration not stated) | -29.44
CC1c2ncc(CN3CCN(C)CC3)n2CCN1Cc1ccsc1.O=C(O)C(F)(F)F.O=C(O)C(F)(F)F.O=C(O)C(F)(F)F (configuration not stated) | -30.83
O=C1c2cnc(N3CCCC3)nc2CN1CCc1ccc(Cl)cc1 | 5.842
CC(C1CCN(Cc2ccc(N(C)C)nc2)CC1)N1CCOCC1 (configuration not stated) | -22.49
C1CC(CN2C[C@H]3CC[C@@H]2CN(Cc2noc(C4CCCC4)n2)C3)C1 | 69.475

SMILES | Percent Effect [%]
Cc1nc2c(c(C)c1CC(=O)NCc1cccs1)c(=O)[nH]n2C | 11.25
Cc1[nH]/c(=N\C(=O)c2csc(NC3CC3)n2)sc1C | 102.4
Cl.O=C(C1CCC1)N1C[C@@H](c2ccsc2)[C@@H]2CN(C3CCCCC3)CC[C@@H]21 | -50.24
Cc1c(NC(=O)c2cccc(Br)c2)c(C(=O)N(C)C)nn1C | -8.879
Cc1ccc(N2CCC(c3cc(Cc4ccccc4)n[nH]3)CC2)nn1 | 6.303
O=C(O)C(F)(F)F.O=C(c1ccncn1)N1CCC[C@]2(C[C@H](Oc3ncccc3F)CO2)C1 | -22.98
Cc1ccc(C(C)N(C)Cc2nc3c(cnn3C)c(=O)[nH]2)c(C)c1 (configuration not stated) | -15.24
Fc1ccc(CN[C@@H]2COC[C@H]2c2ccc(F)cc2)cc1.O=C(O)CC(O)(CC(=O)O)C(=O)O | 2.118
C/N=C1/c2cc3cc(OC)ccc3n2CCN1Cc1ccccc1.Cl | -17.35
CC(C)NC(=O)N1C[C@H](OCc2cccnc2)[C@H]2COC[C@H]21.O=C(O)C(F)(F)F | 2.427
O=C(O)C(F)(F)F.O=C1N(CC2CC2)CCC12CCCN(c1ncc(F)cn1)C2 (configuration not stated) | 23.17
Cc1nnc(N2CCCC3(CN(Cc4cnn(C)c4)CCO3)C2)o1.O=C(O)C(F)(F)F.O=C(O)C(F)(F)F (configuration not stated) | -20.31
CC1COC2(CCN(C(=O)Cc3ccncc3)CC2)C1.O=C(O)C(F)(F)F (configuration not stated) | 19.29
Cc1noc(C2CCN(C(=O)CCc3nccs3)CC2)n1 | 51.73
Cn1ccnc1-c1ccc(NCC2COc3ccccc3O2)nn1 (configuration not stated) | 32.53
COc1ccc2c(c1)CN(Cc1ccco1)C(=O)CCN2 | 54.29
Cc1ccnc(N2CCCC(c3noc(C(C)C)n3)C2)n1 (configuration not stated) | 12.21
CCC(NC(=O)Nc1ccc(OC)c(C)c1)c1ccncc1 (configuration not stated) | 91.94
Cn1cc(C(NCc2ccc(F)cc2)c2cccc(F)c2)cn1 (configuration not stated) | -7.107
I.c1ccc(Sc2ccc3c(c2)OCO3)c(CNC2=NCCN2)c1 | 5.756
CCC(=O)Nc1ccc2c(c1)C1(CCOCC1)CN2CCOC.O=C(O)C(F)(F)F | 46.17
CO[C@H]1COCCN(Cc2c[nH]c3ccccc23)C1 | 82.59
Cc1nn(C)c2nc(-c3ccccn3)nc(NCCC3CCCN3C)c12 (configuration not stated) | -21.22
Cc1nc(CN2CCc3ncnc(C)c3CC2)cs1.O=C(O)C(F)(F)F | 2.444
